Experimental data as given in PubChem BioAssay (NCI).
The panel holds about 83,000 compounds, 20% with a hit somewhere; the sample as a whole holds those more often.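 96-well plates, one dose, 48 hours. Percent growth reported; active if below 10.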 A number with no mark means an inactive call. Active and inactive are the calls of the source.

Assays:
Test in all cases: NCI-60 one-dose screen, 48 h (100 = growth as untreated, 0 = no growth, -100 = all killed)
Conditions in all cases: 10 µM unless noted
NCI-H23 lung = system: NCI-H23 lung
NCI-H226 lung = system: NCI-H226 lung
NCI-H322M lung = system: NCI-H322M lung
HOP-62 NSCLC = system: HOP-62 NSCLC
NCI-H460 lung = system: NCI-H460 lung
HOP-92 NSCLC = system: HOP-92 NSCLC
NCI-H522 lung = system: NCI-H522 lung
A549/ATCC NSCLC = system: A549/ATCC NSCLC
786-0 renal = system: 786-0 renal
COLO 205 colon = system: COLO 205 colon
DU-145 prostate = system: DU-145 prostate
K-562 leukemia = system: K-562 leukemia
MALME-3M melanoma = system: MALME-3M melanoma
MDA-MB-231 breast = system: MDA-MB-231 breast
RXF 393 renal = system: RXF 393 renal
SF-268 CNS = system: SF-268 CNS
SF-295 CNS = system: SF-295 CNS
SF-539 CNS = system: SF-539 CNS
UACC-257 melanoma = system: UACC-257 melanoma
M14 melanoma = system: M14 melanoma

Structure (SMILES) | growth (NCI-H23 lung) | growth (NCI-H226 lung) | growth (NCI-H322M lung) | growth (HOP-62 NSCLC) | growth (NCI-H460 lung) | growth (HOP-92 NSCLC) | growth (NCI-H522 lung) | growth (A549/ATCC NSCLC) | growth (786-0 renal) | growth (COLO 205 colon) | growth (DU-145 prostate) | growth (K-562 leukemia) | growth (MALME-3M melanoma) | growth (MDA-MB-231 breast) | growth (RXF 393 renal) | growth (SF-268 CNS) | growth (SF-295 CNS) | growth (SF-539 CNS) | growth (UACC-257 melanoma) | growth (M14 melanoma)
COc1ccc(/C=C2\COc3ccc(O)cc3C2=O)c(OC)c1OC | 89.5% | 99% | 95.8% | 80.9% | 84.8% | 102% | 55.6% | 92.4% | 87.7% | 102% | 46.2% | 17.7% | 78.2% | 82.9% | 111% | 93.4% | 98.3% | 81.6% | 97.2% | 86%
O=C1/C(=C\c2cn(-c3ccccc3)nc2-c2ccc(-c3cccs3)cc2)CCc2ccccc21 | 71.4% | 74.4% | 98.5% | 75.5% | 47.1% | 78.7% | 24.7% | 60.4% | 73.2% | 74.6% | 85.8% | 17.6% | 65.4% | 67.5% | 58.1% | 70.5% | 54.8% | 72% | 83.3% | 39.1%
O=C(NCCCN1CCOCC1)c1cccc(N2C(=O)/C(=C/c3ccc(F)cc3)SC2=S)c1 | 92.5% | 90.4% | 104% | 100% | 107% | 46.7% | 90.3% | 103% | 97.2% | 111% | 101% | 96.2% | 90.4% | 88.9% | 94.2% | 94.1% | 95.5% | 90.6% | 97.2% | 93.8%
CC1(C)CCC(S(=O)(=O)c2ccc3c(c2)/C(=N\O)c2cc(S(=O)(=O)N4CCC(O)(c5cccc(C(F)(F)F)c5)CC4)ccc2-3)CC1 | -48.7% (active) | -55.9% (active) | -38.5% (active) | -92.1% (active) | -84.5% (active) | -36% (active) | -81.4% (active) | -83.9% (active) | -87.3% (active) | -90% (active) | -83.8% (active) | -70.2% (active) | -79% (active) | -68.7% (active) | -85.4% (active) | -71.2% (active) | -64.8% (active) | -82.1% (active) | -69.9% (active) | -74.8% (active)
CCCCCCNC(=O)Oc1ccc(/C(=C(/C)Cc2ccc(OC)cc2)c2ccc(OCCCN(C)C)cc2)cc1 | 70.7% | 90.5% | 70.5% | 76% | -52.7% (active) | 25% | 36.4% | 31.9% | 44.5% | -84% (active) | 48.9% | -51.8% (active) | -51.2% (active) | 32.6% | 31.2% | 60.8% | 10.5% | 40.7% | -6.6% (active) | -63.9% (active)
O=C(c1ccc(-c2ccccc2)cc1)c1ccc([N+](=O)[O-])cc1 | 103% | 98.5% | 115% | 111% | 109% | 90.6% | 89.5% | 114% | 99.9% | 111% | 121% | 69.8% | 163% | 90.8% | 109% | 102% | 83.6% | 107% | 121% | 94.5%
O=C1C(Cl)=C(Oc2ccccc2)C(=O)c2ccccc21 | 85.9% | 90.8% | 83.1% | 86% | 94.4% | 72.6% | -83.3% (active) | 100% | 94.1% | 32.3% | 122% | 37.2% | 76.3% | 81.4% | 96.8% | 79.3% | 76.6% | 75.2% | 89.9% | 96.2%
C=C(CNCCc1ccc(O)cc1)[C@@H]1CC[C@]2(CO)CC[C@]3(C)[C@H](CC[C@@H]4[C@@]5(C)CCC(NCCO)C(C)(C)[C@@H]5CC[C@]43C)[C@@H]12 (stereo not given in full) | -33.5% (active) | 81.5% | -24.5% (active) | -68.7% (active) | -87.4% (active) | -62.6% (active) | -67.2% (active) | -39% (active) | -92.1% (active) | -68.5% (active) | -31% (active) | -49% (active) | -90.6% (active) | -77.6% (active) | -90.3% (active) | -62.4% (active) | -80.8% (active) | -97.3% (active) | -77.9% (active) | -89.3% (active)
Nc1c(C(=O)Nc2ccccc2Cl)sc2nc3c(cc12)C(O)CCC3 (stereo not given) | 44.2% | 52.8% | 60.2% | 41.8% | 24.5% | 46.4% | -33.7% (active) | 25.4% | 48.1% | 4.09% (active) | 14.4% | 10.9% | 76.2% | 58.2% | 19.6% | 65.6% | 22.8% | 3.94% (active) | 56.8% | 19.9%
COc1cc(OC)c2sc(-c3ccc(-n4cncc4-c4ccc(OC)c(OC)c4)cc3)nc2c1 | 66.1% | 66.7% | 92.3% | 83.2% | 23.3% | 39.4% | 50.5% | 45.6% | 74.5% | 48.3% | -4.76% (active) | 65.5% | 73.1% | 68% | 12.1% | 60.5% | 48.8% | 66.5% | 71.5% | 67.6%
COCCn1c(-c2csc(-c3cn(C)c4ccc(OC)cc34)n2)cc2cccnc21 | 63.8% | 81.3% | 82.4% | 60.9% | 21.7% | 67.5% | -24.5% (active) | 48% | 30.9% | 37.5% | 62.7% | -25.5% (active) | 106% | 43.6% | 52.3% | 64.1% | 58.9% | 58.9% | 54.5% | 44.2%
O=C(/C=C/c1cccs1)c1ccc(Cl)nc1 | 102% | 107% | 99.3% | 94.9% | 106% | 105% | 82% | 98.6% | 93.7% | 108% | 106% | 97.1% | 95.7% | 116% | 119% | 102% | 101% | 101% | 100% | 101%
CN(C)CCCC1(c2ccc(F)cc2)OCc2cc(-c3cccc4[nH]ccc34)ccc21 (stereo not given) | 75.2% | 65.7% | 61.5% | 16.2% | -23.3% (active) | 30.6% | 28% | 28.3% | 37% | -64.2% (active) | 18.9% | -4.22% (active) | -91.6% (active) | 40.8% | 37.6% | 41% | 20% | 14% | -5.65% (active) | -68.4% (active)
O=C(Nc1ccc(-c2nc(N3CCOCC3)c3cccn3n2)cc1)Nc1cccnc1 | 17.2% | -5.75% (active) | 0.902% (active) | -3.37% (active) | 7.47% (active) | -22.5% (active) | 4.32% (active) | 0.989% (active) | -12.7% (active) | 6.07% (active) | 5.28% (active) | 15.2% | -29.9% (active) | -0.801% (active) | -30.5% (active) | 11.9% | -36.4% (active) | -39.8% (active) | -11.7% (active) | -0.739% (active)
C[C@]12CC[C@@H]3c4ccc(O)c([N+](=O)[O-])c4CC[C@H]3[C@@H]1CCC2=O | 95.7% | 95.7% | 99% | 104% | 112% | 86.6% | 85.8% | 102% | 90.1% | 159% | 117% | 96.7% | 98.5% | 91.4% | 97% | 66.7% | 98.7% | 98.2% | 106% | 102%
